VACV mCherry inh: vaccinia inhibition (mCherry reporter); Potency, µM (series often up to 36.5 µM), most hits filed as inhibitors; Vaccinia virus mCherry reporter infection, fluorescence; hit rate 0.63% among 310,000; calls by dose curve; tested in A549 cells; further: nearly all actives have a fitted effect of over 35% in size
VACV Venus inh: vaccinia inhibition (Venus reporter). Vaccinia virus Venus reporter expression, fluorescence. Potency, µM (top dose mostly 36.5 µM), most hits filed as inhibitors. hit rate 0.46% among 330,000. AID 720580; calls by dose curve; tested in A549 cells; further: nearly all actives have a fitted effect of over 30% in size
Marburg entry inh: blocks Marburg virus binding to or entry into cells. hit rate 1.8% among 300,000. AID 540276. Potency, µM (top dose mostly 37.8 µM), usual class: inhibitors. Marburg virus pseudotyped entry inhibition, cell reporter; calls by dose curve; tested in HEK293 cells
LASV entry inh: inhibitors of Lassa virus binding or cell entry. Potency, µM (series often up to 37.9 µM), actives largely listed as inhibitors. Lassa virus pseudotype entry inhibition, cell reporter. hit rate 1.2% among 300,000; calls by dose curve; tested in HEK293 cells; further: nearly all actives have a fitted effect of over 50% in size
FMDV inh: antivirals against foot and mouth disease virus | FMDV antiviral cell-based qHTS | Potency, µM (doses to about 57.9 µM), most hits filed as inhibitors | hit rate 1.2% among 410,000 | AID 1159524; calls by dose curve; tested in HEK293T cells; further: read-out not given here; nearly all actives have a fitted effect of over 45% in size
HCMV inh: inhibitors of human cytomegalovirus; activity change, negative = inhibition, % at 57.5 µM; AID 1259415; HFF cells, HCMV-luciferase reporter, 72 h; active compounds read low; hit rate 4.5% among 410,000; in the data active means activity change below about -60%; inconclusive means no clear call, values can overlap the other calls; inactive means above about -39%
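Two-dose cell screen: HFF monolayers treated with compounds and infected with luciferase-expressing HCMV at 1 PFU/cell, 72 h at 37C, then lysed for luciferase measurement.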
A number is an active result; i = inactive; ? = inconclusive; nt = no result shown; ! = not active in a repeat; [ ] = dose if it differs, or a comment. This is a sample that favours compounds with a hit; in the whole collection about 6.5% have one here.

SMILES | VACV mCherry inh | VACV Venus inh | Marburg entry inh | LASV entry inh | FMDV inh | HCMV inh
CCOc1ccc(NC(=O)c2ccc(-c3csc(C)n3)cc2)cc1 | i | i | i | i | i | i
Cc1ccc(Nc2ccc(S(=O)(=O)N3CCOCC3)cc2[N+](=O)[O-])c(C)c1 | i | i | ? | ? | i | -65
S=C(NCCc1ccccc1)Nc1cccc2cnccc12 | i | i | i | ? | i | -94.8
O=C(Nc1ccc2c(c1)C(=O)NC2=O)c1ccccc1Cl | i | i | nt | nt | i | i
Cc1ccc(NC(=O)c2cnc(N3CCN(c4ccccn4)CC3)c3ccccc23)c(Br)c1 | ? | ? | ? | ? | 6.3µM | -70
CCOc1ccc(CCn2c(-c3ccco3)nc3ccccc3c2=O)cc1OCC | nt | nt | 2.3µM | 6.5µM | ? | -76
CCc1ccc(-n2c(C)cc(/C=N/NC(=O)OC)c2C)cc1 | nt | nt | i | i | i | -84
O=c1cc(C(Cl)(Cl)Cl)oc2c1ccc1ccccc12 | ? | i | 2.1µM | ? | 14µM | -105
Cc1ccc(C)c(N2CCN(C(=O)CN3C(=O)COc4ccc(S(=O)(=O)N5CCCC5)cc43)CC2)c1 | i | i | i | i | i | i
CCOC(=O)/C=C/C(=O)Nc1cccc([N+](=O)[O-])c1 | i | i | ? | ? | 25µM | nt
Cn1cc(CN2CCC(C3(c4ccccn4)NC(=O)N(CC4CCCO4)C3=O)CC2)c2ccccc21 (stereo not given) | i | i | nt | nt | i | nt
Cc1ccc(NC(=O)C2(C)CCN2C(=O)Cc2ccc(-c3ccccc3)cc2)cc1 (stereo not given) | i | i | nt | nt | ? | -62.6
COc1ccc(N2CCN(C(=O)c3cnc(N4CCCC4)nc3C)CC2)cc1 | i | i | nt | ? | i | i
O=C(Nc1cccc(F)c1)N1CCc2nc(NCc3cccc(Oc4ccccc4)c3)ncc2C1 | i | ? | nt | nt | ? | -78
c1ccc(C[n+]2cccc3c4ccccc4ccc32)cc1 | ? | ? | ? | 7.1µM | ? | -94
CCOc1ccc(CNC(=O)c2cc3c(s2)-c2ccccc2OC3)cc1 | i | i | i | nt | i | i
CCNC(=O)CSc1nnc(-c2cccc(S(=O)(=O)N(CC)CC)c2)n1CCc1ccccc1 | nt | nt | i | i | i | i
COc1ccc2nc(NC(=O)c3nc(S(=O)(=O)Cc4cccc(C)c4)ncc3Cl)sc2c1 | ? | ? | ? | ? | ? | -100
COc1cc2c(c(OC)c1OC)-c1ccc(SC)c(=O)cc1C(NC(=O)c1ccccc1)CC2 (stereo not given) | i | ? | ? | ? | i | -63
CCC(=O)c1cn(CC(=O)Nc2cccc(C)c2C)c2ccccc12 | i | i | i | i | i | i
CCCc1ccc(-c2cc(C(=O)NN3CCOCC3)c3ccccc3n2)cc1 | nt | nt | ? | i | i | i
COc1cc(-c2cc(C(=O)Nc3ccc(O)cc3)c3ccccc3n2)cc(OC)c1OC | ? | i | nt | nt | ? | i
O=C(Nc1ccc(NC(=O)c2ccco2)nc1)c1ccco1 | i | i | ? | ? | i | ?
COc1cccc(Nc2ncc3nc(CCc4ccccc4)c(=O)n(C)c3n2)c1 | nt | nt | nt | nt | i | nt
N/C(Cc1ccc([N+](=O)[O-])cc1)=N\OC(=O)COc1cccc2ccccc12 | nt | nt | i | ? | i | i
SMILES | VACV mCherry inh | VACV Venus inh | Marburg entry inh | LASV entry inh | FMDV inh | HCMV inh
Clc1ccc2c(c1)C(c1ccccc1Cl)=NCc1nnc(Br)n1-2 | 13µM | ? | ? | i | i | i
COc1ccc(NC(=O)N(C)C[C@H]2OCc3cn(nn3)CCCC(=O)N([C@H](C)CO)C[C@@H]2C)cc1 | nt | nt | nt | nt | nt | i
COC1=C(N)C(=O)c2nc(C)ccc2C1=O | i | i | ? | i | 10µM | i
O=C(Cn1cncn1)NCC1Cc2cc(-c3ccsc3)cc(Cl)c2O1 (stereo not given) | i | i | nt | nt | i | nt
CCOC(=O)c1c(C)n(C)c2ccc(O)c(CN3CCC(C)CC3)c12 | i | i | 11µM | ? | i | nt
COc1ccccc1CNc1ncnc2sc(C(=O)N(C)C(C)C)c(C)c12 | i | i | nt | nt | i | nt
CC(=O)Nc1ccc(OCCOc2ccc([N+](=O)[O-])cc2)cc1 | i | i | nt | nt | i | -72.1
Nc1ccc(O)cc1C(=O)OCC(=O)c1ccc(C2CCCCC2)cc1 | ? | i | ? | ? | ? | -95.3
Cc1cc(Nc2cc(F)ccc2C)n2ncnc2n1 | i | i | nt | nt | i | i
CCOc1ccccc1NC(=O)c1ccc2c(c1)CCCN2S(C)(=O)=O | i | i | i | ? | i | i
CCN1C(=O)[C@@H]2[C@H]3[C@H](O)[C@H](O)CC(=NO[C@@H](C)c4cc(-c5c(C)cc(C)cc5C)no4)[C@@H]3CC[C@H]2C1=O | nt | nt | i | nt | nt | nt
Oc1c(C(Nc2ccccn2)c2ccccc2)ccc2cccnc12 (stereo not given) | 11µM | ? | nt | nt | nt | nt
Cc1ccccc1C(=O)NC(CC(C)C)C(=O)Nc1ccc(F)c([N+](=O)[O-])c1 (stereo not given) | i | i | ? | ? | i | -104
O=C(c1n[nH]c2c1CCCC2)N1CCC(n2c(C3CCCO3)nc3ccccc32)CC1 (stereo not given) | i | i | nt | nt | i | nt
CN(C)/C=C1/N=C(c2ccccc2)OC1=O | nt | i | ? | ? | i | i
CCCOc1ccc(OCC(=O)c2[nH]c(C)c(C(C)=O)c2C)cc1 | nt | nt | i | ? | ? | i
CCCCN1CC(N2CCCC2)CS1(=O)=O (stereo not given) | nt | nt | nt | nt | nt | i
CN(C1=C(N2CCCCC2)C(=O)c2ccccc2C1=O)c1ccccc1 | i | i | ? | ? | nt | i
C#CCN1C(=O)CC[C@@H](S(=O)(=O)c2ccccc2)[C@@H]1c1ccccc1 | nt | nt | nt | nt | nt | i
CCOCCCNC(=O)CCc1ccc(-n2cnc3cccnc32)cc1 | i | i | i | i | i | -67
Clc1ccc(CSc2nnc(NC3=NCCCCC3)s2)cc1 | nt | ? | i | i | i | -66.5
Cc1cc(=O)n2nc(N3CCC(C(=O)N4CCN(c5ccccc5)CC4)CC3)sc2n1 | i | i | ? | i | i | i
CCOc1cc(N)c(Cl)cc1C(=O)NCC1CN(Cc2ccc(F)cc2)CCO1 (stereo not given) | i | i | nt | nt | i | -65.8!
COC(=O)C1=C(C)N(Cc2ccc(C)cc2)C(=O)/C1=C\c1cc(OC)c(OC)c(OC)c1 | i | i | ? | ? | 20µM | i
CCOC(=O)c1cnc2ccc(OCC)cc2c1NCCc1ccc(OC)c(OC)c1 | i[7.34 µM] | i[7.34 µM] | ? | ? | 28µM | i
SMILES | VACV mCherry inh | VACV Venus inh | Marburg entry inh | LASV entry inh | FMDV inh | HCMV inh
CNC(=O)/C(=C\c1ccc2c(c1)OCO2)NC(=O)c1ccc(Br)cc1 | i | i | i | i | i | -60
COc1ccc(-c2nc(-c3ccccn3)ncc2S(C)(=O)=O)cc1 | i | i | i | i | i | -61
CCCC(O)(c1ccc(CC)cc1)C(CN1CCOCC1)c1ccccc1 (stereo not given) | i | i | ? | ? | ? | -69
S=c1[nH]nc(COc2ccccc2)n1/N=C/C(Cl)=C/c1ccccc1 | nt | nt | i | 18µM | 35µM | i
COC(=O)c1ccc(NC(=O)CC2C(=O)N(c3cccc(C)c3)C(=O)N2C2CCCC2)cc1 (stereo not given) | i | i | nt | i | i | i
O=C(O)/C=C/c1ccc([N+](=O)[O-])o1 | i | i | ? | i | i | i
O=C(/C=C/c1cccs1)Nc1ccc(N2CCOCC2)c(S(=O)(=O)Nc2cc(Cl)ccc2Cl)c1 | i | i | i | i | i | i
COc1cccc(/C=C/c2nc3ccccc3nc2/C=C/c2cccc(OC)c2OC)c1OC | i | i | nt | nt | nt | nt
CC1(C)Oc2ccc3ccc(=O)oc3c2CC1=O | nt | nt | nt | nt | i | nt
CCn1cc([N+](=O)[O-])c(C(=O)Nc2ccc(Cn3nc(C)cc3C)cc2)n1 | nt | nt | ? | ? | i | i
O=C(C(c1ccccc1)c1ccccc1)N1CC[C@@]2(O)CCCC[C@H]2C1 | i | i | 5.62µM | i | i | i

Screens (PubChem BioAssay)
